± gives the standard deviation of the averaged measurements.

This assay addresses T1, MurD (UniProt P14900).
T1 sequence (whole entry): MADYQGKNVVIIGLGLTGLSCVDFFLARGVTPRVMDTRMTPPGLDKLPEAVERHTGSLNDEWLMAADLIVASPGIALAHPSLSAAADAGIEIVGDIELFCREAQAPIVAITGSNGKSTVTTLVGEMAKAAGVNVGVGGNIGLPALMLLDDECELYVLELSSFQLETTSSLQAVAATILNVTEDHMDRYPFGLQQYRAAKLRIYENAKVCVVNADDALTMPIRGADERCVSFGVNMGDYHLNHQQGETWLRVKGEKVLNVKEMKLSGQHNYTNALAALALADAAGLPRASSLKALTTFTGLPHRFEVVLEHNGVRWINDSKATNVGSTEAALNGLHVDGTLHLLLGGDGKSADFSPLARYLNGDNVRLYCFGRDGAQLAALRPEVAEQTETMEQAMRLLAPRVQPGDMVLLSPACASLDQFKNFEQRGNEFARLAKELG
Nature of the assay: relative enzymatic activity vs untreated control (fraction); higher = less inhibition. The conditions noted are these: 100 µM; incubation time: 2 h at 37 C. As for the experimental part: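 In vitro enzymatic inhibition assays (ProFoldin kits) for 12 purified essential E. coli enzymes or complexes, each treated with 218 active antibacterial compounds at 100 µM for 2 h at 37°C. Read-outs were fluorescence or absorbance (phosphate detection, dye binding), converted to activity via standard curves and expressed relative to untreated DMSO controls.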
For the molecule `[O-][n+]1ccccc1[S][Zn][S]c1cccc[n+]1[O-]`, the relative enzymatic activity stood at 0.587 ± 0.4.

`C[CH2][Hg][S]c1ccccc1C(=O)[O-].[Na+]` came in with a relative enzymatic activity of 0.657 ± 0.43.

`CCCCCCCCCCCCCCCC[n+]1ccccc1` displayed a relative enzymatic activity of 0.191 ± 0.13.

Consider `COP(=S)(OC)Oc1cc(Cl)c(Cl)cc1Cl`, for which the relative enzymatic activity is 0.655 ± 0.44.

The molecule `Oc1cc(Cl)ccc1Oc1ccc(Cl)cc1Cl` showed a relative enzymatic activity of 0.759 ± 0.41.

`CCCCCCCCCCCCCCCC[n+]1ccccc1.[Cl-]` showed a relative enzymatic activity of 0.0847 ± 0.0065.

In the case of `CCCCCCCCCCCCCCCC[N+](C)(C)C.[Br-]`, the relative enzymatic activity is 0.256 ± 0.17.

`Cc1c(N)nc([C@H](CC(N)=O)NC[C@@H](N)C(N)=O)nc1C(=O)N[C@H](C(=O)N[C@@H](C)[C@H](O)[C@@H](C)C(=O)N[C@@H](C(=O)NCCc1nc(-c2nc(C(=O)NCCC[S+](C)C)cs2)cs1)[C@@H](C)O)[C@@H](O[C@H]1O[C@H](CO)[C@H](O)[C@@H](O)[C@H]1O[C@H]1O[C@H](CO)[C@@H](O)[C@H](OC(N)=O)[C@@H]1O)c1cnc[nH]1`: the relative enzymatic activity is 0.624 ± 0.45.

Take `CC(=O)[O][Hg][c]1ccccc1`: the relative enzymatic activity stood at 0.226 ± 0.14.

`O=S(=O)(O)O.Oc1cccc2cccnc12`: the relative enzymatic activity amounted to 0.564 ± 0.35.

The molecule `CN(C)[C@@H]1C(=O)C(C(N)=O)=C(O)[C@@]2(O)C(O)=C3C(=O)c4c(O)cccc4[C@](C)(O)[C@H]3C[C@@H]12` showed a relative enzymatic activity of 0.606 ± 0.43.

Molecule `Cn1ncnc2c(=O)n(C)c(=O)nc1-2` displayed a relative enzymatic activity of 0.598 ± 0.36.

In turn, `CCn1cc(C(=O)[O-])c(=O)c2cc3c(cc21)OCO3.[K+]` gave a relative enzymatic activity of 0.598 ± 0.42.

For `CN(C)[C@@H]1C(=O)[C@@H](C(N)=O)C(=O)[C@@]2(O)C(=O)[C@H]3C(=O)c4c(O)ccc(Cl)c4[C@@](C)(O)[C@H]3C[C@@H]12`, the relative enzymatic activity amounted to 0.607 ± 0.41.

`CN(C)[C@@H]1C(=O)[C@H](C(N)=O)C(=O)[C@@]2(O)C(=O)[C@@H]3C(=O)c4c(O)cccc4[C@@](C)(O)[C@H]3C[C@@H]12` had a relative enzymatic activity of 0.603 ± 0.41.

The molecule `CN[C@H]1C[C@@H](N)[C@H](O)[C@@H](O[C@@H]2O[C@H](CO)[C@H](O)[C@@H]3O[C@@]4(O[C@H]23)O[C@H]([C@@H](N)CO)[C@H](O)[C@H](O)[C@H]4O)[C@@H]1O` registered a relative enzymatic activity of 0.592 ± 0.39.

`Cc1nc2c(=O)n(C)c(=O)nc-2n(C)n1` gave a relative enzymatic activity of 0.174 ± 0.24.

Consider `O=[N+]([O-])C(Br)(CO)CO`, for which the relative enzymatic activity was determined as 0.486 ± 0.48.

For `CN1C(=O)[C@]23CC4=CC=C[C@H](O)[C@H]4N2C(=O)[C@@]1(CO)SS3`, the relative enzymatic activity is 0.574 ± 0.39.

With `Cc1c(N)nc([C@H](CC(N)=O)NC[C@@H](N)C(N)=O)nc1C(=O)N[C@H](C(=O)N[C@@H](C)[C@H](O)[C@@H](C)C(=O)N[C@@H](C(=O)NCCc1nc(-c2nc(C(=O)NCCC[S+](C)C)cs2)cs1)[C@@H](C)O)[C@@H](O[C@H]1O[C@H](CO)[C@H](O)[C@@H](O)[C@H]1O[C@H]1O[C@H](CO)[C@@H](O)[C@H](OC(N)=O)[C@@H]1O)c1c[nH]cn1`, the relative enzymatic activity was determined as 0.969 ± 0.9.

`O=[N+]([O-])c1ccc(N(CCO)CCO)c2c1no[n+]2[O-]` came in with a relative enzymatic activity of 0.623 ± 0.41.

With `O=C1C=C2C(=CCOC2O)O1` (centres undefined), the relative enzymatic activity is 0.611 ± 0.42.

Molecule `CNC1C(O)C(OC2C(N)CC(N)C(OC3OC(C(C)O)C(O)C(O)C3N)C2O)OCC1(C)O` (centres undefined) yielded a relative enzymatic activity of 0.592 ± 0.38.

With `CC(=O)Oc1ccc(Cl)c2cccnc12`, the relative enzymatic activity is 0.611 ± 0.41.

The record behind these values is the supplement of paper PMC9446081.
